Here are results for twelve compounds from PubChem BioAssay (NCATS).

Where “and” joins values, the source holds several entries; their conditions need not be identical. Equal values may be shown once. Results filed as inconclusive are left out. Calls of active or inactive are those of the source. Unless noted, calls follow the shape of the dose curve; as a rule, active = well fitted curve in the direction sought with a large enough effect; inconclusive = small, poorly fitted or top-dose-only effect, or another doubt; inactive = no such curve, though single readings can be large; an effect the other way counts as inactive or inconclusive.

Experiment [1] in a line: qHTS Assay for Lipid Storage Modulators (AID 1519; calls by dose curve; as to activity change, negative = inhibition: % is scaled to controls: 0 for no effect and ±100 for the full control effect). The conditions noted are these: Drosophila S3 cells, BODIPY lipid droplet/cell ratio, laser cytometry, cells loaded with oleic acid. A digest of the protocol: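 Cells seeded at 5,000 per well were treated with compounds over a concentration series and loaded with oleic acid (400 uM, as added). Lipid droplet fluorescence (488 nm excitation, 500-530 nm channel) was read by laser-scanning cytometry and normalized to 20 uM Triacsin C.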

Experiment [2] in a line: Cell Viability - LYMP2-023 (AID 975).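 Also: cells exposed to compound for 24 hours at 37 °C; nearly all actives have a fitted effect of over 55% in size.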 Also: potency is read from the fitted curve at half-maximal effect. A digest of the protocol: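 CellTiter-Glo luminescence after 30 min at room temperature; decrease in intracellular ATP reflects toxicity. Cells: human lymphoblastoid line, 2500/well, 24 hr compound exposure at 37 C. AC50 fitted to standard Hill equation from concentration-response.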
The nature of experiment [3]: Cell Viability - LYMP2-025 (AID 976).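 Also: plate controls were DMSO only for no effect and tetraoctylammonium bromide control for full effect.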 The essentials:
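CellTiter-Glo luminescence (cellular ATP) after 24 h compound exposure at 37 C; LYMP2-025 human lymphoblastoid cells, 2500/well, complete medium. Tetraoctylammonium bromide positive control. AC50 by Hill equation fit of qHTS concentration-response.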

Experiment [4] is described as follows: Cell Viability - LYMP2-002 (AID 977).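 Also: plate controls were DMSO only for no effect and 92 µM tetraoctylammonium bromide for full effect.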 A digest of the protocol: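 Human lymphoblastoid cells, 2500/well, complete medium; 5 h 37 C settle; compound 24 h 37 C; CellTiter-Glo, 30 min RT; luminescence. Decrease in ATP = cytotoxicity; AC50 via Hill equation.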
The nature of experiment [5]: Cell Viability - LYMP2-006 (AID 978).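 Also: cells exposed to compound for 24 hours; nearly all actives have a fitted effect of over 60% in size.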 Also: potency is read from the fitted curve at half-maximal effect. A digest of the protocol:
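Cells are seeded at 2500 per well and rested 5 hr at 37 C. Compounds are added across a concentration series for 24 hr at 37 C, after which ATP is quantified by luciferase luminescence.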

A short description of experiment [6]: Cell Viability - LYMP2-007 (AID 979).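 Also: cells exposed to compound for 24 h before reading; nearly all actives have a fitted effect of over 60% in size.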 Also: potency is read from the fitted curve at half-maximal effect. A digest of the protocol: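 qHTS cytotoxicity: 2500 cells/well, 5 hr 37 C settle, compound 24 hr 37 C, CellTiter-Glo 30 min RT, luminescence. Decrease in ATP = toxicity. AC50 by standard Hill equation; tetraoctylammonium bromide positive control.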
Experiment [7] is described as follows: Cell Viability - LYMP2-012 (AID 982).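 Also: cellular ATP by luciferase luminescence where a drop means cytotoxicity; cells exposed to compound for one day before reading; nearly all actives have a fitted effect of over 55% in size.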 Also: potency is read from the fitted curve at half-maximal effect.
Experiment [8] can be described thus: Cell Viability - LYMP2-014 (AID 983). Also: nearly all actives have a fitted effect of over 50% in size. Also: potency is read from the fitted curve at half-maximal effect. A digest of the protocol:
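2500 cells/well, 5 hr 37 C; cpd 24 hr 37 C, complete medium; CellTiter-Glo 30 min RT, luminescence; ATP loss = toxicity; AC50 via Hill eqn; tetraoctylammonium bromide positive control.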

The nature of experiment [9]: Cell Viability - LYMP2-016 (AID 984).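 Also: cells exposed to compound for 24 hours at 37 °C; nearly all actives have a fitted effect of over 55% in size.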 Also: potency is read from the fitted curve at half-maximal effect. A digest of the protocol: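 Cells were seeded at 2500 per well and rested 5 hr before a 24 hr compound exposure at 37 C. Viability was then gauged as cellular ATP by luciferase luminescence, with AC50 values fitted to the Hill equation.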
A short description of experiment [10]: Cell Viability - LYMP2-018 (AID 985). Also: nearly all actives have a fitted effect of over 50% in size. Also: potency is read from the fitted curve at half-maximal effect. The essentials: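 2500 cells/well; 5 hr 37 C; cmpd 24 hr 37 C, complete medium; CellTiter-Glo 30 min RT; luminescence. Tetraoctylammonium bromide positive control. AC50 via Hill fit.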
Experiment [11] in a line: Cell Viability - LYMP2-022 (AID 987). Also: nearly all actives have a fitted effect of over 55% in size. Also: potency is read from the fitted curve at half-maximal effect. A digest of the protocol: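 Luminescent ATP read-out (CellTiter-Glo, 30 min, RT) after 24 hr, 37 C compound exposure of 2500 human lymphoblastoid cells/well in complete medium. Cytotoxicity taken as concentration-dependent ATP loss; AC50 from standard Hill equation.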
Experiment [12] in a line: Cell Viability - LYMP2-024 (AID 988). Also: nearly all actives have a fitted effect of over 60% in size. Also: potency is read from the fitted curve at half-maximal effect. A digest of the protocol:
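ATP-based luminescence (CellTiter-Glo, 30 min RT) after 24 h compound exposure at 37 C of 2500 lymphoblastoid cells/well; decrease in ATP taken as cytotoxicity. qHTS concentration-response fitted to standard Hill equation for AC50.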

The nature of experiment [13]: Cell Viability - LYMP2-026 (AID 989). Also: nearly all actives have a fitted effect of over 50% in size. Also: potency is read from the fitted curve at half-maximal effect. The essentials: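 qHTS cytotoxicity: 2500 cells/well, 5 hr 37 C, compound 24 hr 37 C, CellTiter-Glo 30 min RT, luminescence. Tetraoctylammonium bromide positive control. AC50 via standard Hill fit.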
A short description of experiment [14]: Cell Viability - LYMP1-002 - Assay at 24 hr (AID 993). Also: potency is read from the fitted curve at half-maximal effect. A digest of the protocol: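 CellTiter-Glo luminescence (intracellular ATP) after 24 h compound exposure, 37 C, in LYMP1-002 human lymphoblastoid cells; decreased ATP taken as cytotoxicity. AC50 from standard Hill fit of concentration-response curves.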
A short description of experiment [15]: Cell Viability - LYMP1-002 - Assay at 40 hr (AID 994). Also: nearly all actives have a fitted effect of over 60% in size. Also: potency is read from the fitted curve at half-maximal effect. A digest of the protocol:
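qHTS cytotoxicity; 2500 cells/well, 5 hr 37 C settle, compound 40 hr 37 C. CellTiter-Glo, 30 min RT, luminescence (ATP). Concentration-response, Hill fit → AC50. Pos. ctrl tetraoctylammonium bromide.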

Experiment [16] addresses Alpha-galactosidase A (Homo sapiens) (UniProt P06280). Description: Counterscreen for Glucocerebrosidase Inhibitors: qHTS Assay for Human alpha-Galactosidase at pH 4.5 (AID 992). Also: 0% is about no effect. A digest of the protocol:
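Fluorogenic 1536-well qHTS at pH 4.5 (citrate, Tween-20): 2 nM enzyme, 80 uM 4-MU-alpha-galactoside, 20 min room temperature, NaOH/glycine stop. Titration 0.7 nM to 77 uM, data normalized to no-enzyme and full-activity controls, Hill-fitted AC50.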
For orientation: The purpose of a counterscreen is to sort out artefacts and off-target activity.

Experiment [17] addresses alpha-glucosidase (Oryza sativa, rice) (UniProt Q653V4). Description: Counterscreen for Glucocerebrosidase Inhibitors: qHTS Assay for Rice alpha-Glucosidase at pH 5.0 (AID 997).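 Also: 0% = full activity with enzyme and -100% = basal without enzyme.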 A digest of the protocol:
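Endpoint fluorogenic assay at pH 5.0: compounds (0.7 nM to 77 uM) titrated against 4 nM rice enzyme and 400 uM 4-MU-alpha-glucoside for 20 min at room temperature; NaOH/glycine stop, read ex 365/em 440 nm, Hill-fitted AC50.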

Experiment [18] in a line: Validation of Assay for Modulators of Lamin A Splicing (AID 1459; active = well fitted curve in the direction sought with a large enough effect in the signal ratio; the % refers to the signal ratio;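 also: cells exposed to compound for two days before reading; 0% is about no effect; ratio rise marks activators and ratio drop marks inhibitors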). The essentials:
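HeLa S3 lamin A-EGFP/DsRed2 stable clone, 600 cells/well, Opti-MEM 2% FBS; compounds by pin tool; 48 hrs, 37 °C/5% CO2; Acumen 488 nm scan, objects 10-100 um; GFP/RFP intensity ratio.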

Experiment [19] addresses DNA repair nuclease/redox regulator APEX1 (Homo sapiens) (UniProt P27695). Description: qHTS Validation Assay for Inhibitors of the Human Apurinic/apyrimidinic Endonuclease 1 (APE1) (AID 1705;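 also: TAMRA fluorescence gain over two minutes as APE1 cuts a quenched THF abasic duplex; % is scaled to controls: 0 for no effect and ±100 for the full control effect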). The essentials:
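qHTS, 1536-well. APE1 + cpd 15 min RT → 50 nM TAMRA/BHQ-2 THF-abasic dsDNA substrate → kinetic fluorescence, 3 reads/60 s; delta(read3−read1) = reaction progress. No-enzyme buffer = negative control.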
Background: qHTS replaces the single test concentration by a dilution series.

The nature of experiment [20]: Counterscreen for APE1 Inhibitors: Fluorescent Dye Displacement Validation Assay (AID 1707).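 Also: plate controls were ThO with dsDNA and no compound for no effect and ThO without dsDNA for full effect.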 A digest of the protocol:
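Counterscreen flags promiscuous DNA binders: compounds displacing ThO from duplex DNA (abasic THF site, 50 nM) reduce 540 nm emission (480 nm excitation). ThO 250 nM final; Tris-HCl pH 7.5 with NaCl, MgCl2 and Tween-20.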

Setting [21] is: measured here: cell count channel max response.
The mark [22] stands for this setting: measured here: lipid channel max response.

Chain of DNA repair nuclease/redox regulator APEX1 (Homo sapiens) (P27695 whole entry, looked up): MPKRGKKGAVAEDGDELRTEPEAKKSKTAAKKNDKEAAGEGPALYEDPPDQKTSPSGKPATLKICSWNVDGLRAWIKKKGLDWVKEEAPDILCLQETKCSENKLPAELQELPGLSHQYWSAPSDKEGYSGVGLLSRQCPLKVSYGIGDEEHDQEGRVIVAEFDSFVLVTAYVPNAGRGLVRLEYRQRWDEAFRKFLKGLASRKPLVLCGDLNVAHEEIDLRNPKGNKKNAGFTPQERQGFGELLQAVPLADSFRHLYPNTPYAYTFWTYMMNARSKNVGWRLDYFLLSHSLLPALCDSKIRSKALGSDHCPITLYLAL
Chain of Alpha-galactosidase A (Homo sapiens) (P06280 whole entry, looked up): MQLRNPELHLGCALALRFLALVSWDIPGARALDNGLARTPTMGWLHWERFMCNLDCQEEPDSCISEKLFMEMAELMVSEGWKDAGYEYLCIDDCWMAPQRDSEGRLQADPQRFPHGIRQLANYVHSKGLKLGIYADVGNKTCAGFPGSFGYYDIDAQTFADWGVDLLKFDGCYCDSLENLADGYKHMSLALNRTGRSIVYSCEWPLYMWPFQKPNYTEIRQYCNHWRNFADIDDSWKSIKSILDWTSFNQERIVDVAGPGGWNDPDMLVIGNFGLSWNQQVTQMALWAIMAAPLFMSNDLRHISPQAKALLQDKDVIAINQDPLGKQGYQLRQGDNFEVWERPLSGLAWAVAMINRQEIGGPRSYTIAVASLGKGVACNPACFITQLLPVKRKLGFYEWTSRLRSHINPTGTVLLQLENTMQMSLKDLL

For the compound `O=c1cc(-c2ccccc2)oc2cc(O)cc(O)c12`, the activity change, negative = inhibition in experiment [1] (at 25.7 µM (top of the series)) is -11.6% (inactive); in experiment [1] (at 57.5 µM (top of the series)), 1.96% (inactive) and -20.6% (inactive). Besides, the max response in experiment [1] (setting [21]) was -13.1% and 8.12% and 6.97%; in [1] (setting [22]), -20.8% and 15.3% and -13.5%.
For the compound `O=c1c(O)c(-c2ccc(O)cc2)oc2cc(O)cc(O)c12`, the Potency result in experiment [2], in experiment [4], in [5], in experiment [6], in experiment [7] and in experiment [8] was “inactive” each time. For the same compound, the Potency result in [9], in experiment [10], in experiment [11], in [12], in experiment [13] and in experiment [14] was “inactive” throughout. For the same compound, in experiment [15], the Potency entry was “inactive”. Further, the call in experiment [3] was inactive. Further, the values for the activity change, negative = inhibition in experiment [1] (at 25.7 µM (top of the series)) and in experiment [1] (at 57.5 µM (top of the series)) were -1.01% (inactive) and 9.57% (inactive), respectively. The max response in [1] (setting [21]) is -23.1% and 1.49%; in experiment [1] (setting [22]), -23.3% and 13.5%.
For `O=c1cc(-c2ccccc2)oc2cc(O)c(O)c(O)c12`, the activity change, negative = inhibition in [1] (at 57.5 µM (top of the series)) was 6.99% (inactive). The max response in experiment [1] (setting [21]) was -15.3%; in experiment [1] (setting [22]), -4.95%.
The matching figures for `C[C@]12CCC3c4ccc(O)cc4CCC3C1CCC2=O` (stereo partly specified): 3.27% (inactive), -11.3% and -4.67%.
Regarding `O=c1c(-c2ccc(O)cc2)coc2cc(O)ccc12`, the Potency result in experiment [2], in experiment [4], in [5], in experiment [6], in [8] and in [9] was “inactive” throughout. The Potency result in experiment [10], in [11], in experiment [12], in experiment [13], in experiment [14] and in [15] was “inactive” throughout. Also, the compound was called inactive in experiment [3], in [16], in experiment [17], in experiment [18], in experiment [19] and in [20]. Besides, the activity change, negative = inhibition in experiment [1] (at 57.5 µM (top of the series)) is 2.37% (inactive) and 2.36% (inactive) and 1.08% (inactive). For the same compound, the max response in [1] (setting [21]) is 20.5% and -6.62% and -6.98%; in [1] (setting [22]), 24.2% and -1.3% and -6.64%.
With `COc1ccc(-c2coc3cc(O)ccc3c2=O)cc1`, the activity change, negative = inhibition in experiment [1] (at 57.5 µM (top of the series)) was -1.11% (inactive). The max response in [1] (setting [21]) worked out at 3.06%; in experiment [1] (setting [22]) it was 2.76%.
As for `COc1ccccc1N1CCN(CCCNc2cc(=O)n(C)c(=O)n2C)CC1`, the result in experiment [16], in experiment [17], in [19] and in experiment [20] was inactive. Besides, the activity change, negative = inhibition in experiment [1] (at 25.7 µM (top of the series)) is 0.233% (inactive); in [1] (at 57.5 µM (top of the series)) it was 1.54% (inactive). Besides, the max response is -9.35% and -6.19% in experiment [1] (setting [21]); -9.3% and -4.74% in experiment [1] (setting [22]).
Regarding `Clc1ccc(Cn2c(CN3CCCC3)nc3ccccc32)cc1`, the result in experiment [16], in experiment [17], in experiment [18], in [19] and in experiment [20] was inactive. Besides, the activity change, negative = inhibition in experiment [1] (at 25.7 µM (top of the series)) was -4.13% (inactive). Moreover, the results for the max response in experiment [1] (setting [21]) and in experiment [1] (setting [22]) were -8.03% and -12.8%, respectively.
On to `CCN(CC)CCOC(=O)c1ccc(N)cc1`, for which the compound was classed as inactive in experiment [16], in experiment [17], in experiment [19] and in experiment [20]. In addition, the activity change, negative = inhibition in experiment [1] (at 25.7 µM (top of the series)) was -0.292% (inactive); in experiment [1] (at 57.5 µM (top of the series)), 1.41% (inactive). For the same compound, the max response in experiment [1] (setting [21]) was 4.92% and -22.1%; in [1] (setting [22]) it was 5.47% and -19.5%.
Turning to `COCCCCC(=NOCCN)c1ccc(C(F)(F)F)cc1`, the outcome in experiment [16] and in [17] was inactive. Further, in experiment [1] (at 25.7 µM (top of the series)), the activity change, negative = inhibition was 0.501% (inactive). The max response was 5.99% in experiment [1] (setting [21]) and 5.1% in [1] (setting [22]).
Consider `CC1=C(/C=C/C(C)=C/C=C/C(C)=C/C(=O)Nc2ccc(O)cc2)C(C)(C)CCC1`, for which the Potency is 50.1 µM (active) in experiment [2]; 50.1 µM (active) in [5]; 39.8 µM (active) in experiment [6]; 39.8 µM (active) in experiment [7]; 50.1 µM (active) in [8]; 63.1 µM (active) in experiment [9]. The Potency in experiment [10] is 50.1 µM (active); in [11] it was 39.8 µM (active); in experiment [12], 39.8 µM (active); in experiment [13], 39.8 µM (active); in experiment [14], 50.1 µM (active); in [15], 50.1 µM (active). Moreover, the call in [16], in experiment [17], in [19] and in [20] was inactive.
Turning to `CC(=O)O[C@]1(C(C)=O)CC[C@H]2[C@@H]3C=C(Cl)C4=CC(=O)[C@@H]5C[C@@H]5[C@]4(C)[C@H]3CC[C@@]21C`, the Potency entry in [2], in [4], in [5], in experiment [6], in experiment [7] and in [8] was “inactive” each time. The Potency entry in experiment [9], in experiment [10], in experiment [11], in [12], in experiment [13] and in [14] was “inactive” each time. In addition, the Potency result in experiment [15] is “inactive”. In addition, the call in [3] was inactive.
